# Hit rate of the full screen: of about 350,000 compounds, about 2,700 (0.77%) were called active. The sample holds actives, similar compounds and a random draw of the others, so the mix is not that of the screen.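 The calls were made as follows: active = inhibition reaching at least a set limit at 20 µM in the primary screen (cut at about 59% in these data); inactive = the rest.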
# Test system: glucose-6-phosphate dehydrogenase-6-phosphogluconolactonase (Plasmodium falciparum 3D7)
# Test: inhibition of malaria parasite G6PD (PfGluPho) – biochemical, fluorescence intensity, uHTS, primary screen (AID 504690);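 also: 0% = DMSO wells with substrate and 100% = DMSO wells lacking glucose-6-phosphate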
# Conditions: PfGluPho enzyme, NADPH resazurin-diaphorase fluorescence; at 20 µM; hits give high values
row,Structure (SMILES),inhibition
1,Fc1ccc(OCc2nn3c(Cn4nnc5ccccc54)nnc3s2)cc1,57.3% (inactive)
2,Cc1ccc(C)c(NS(=O)(=O)c2c(C)[nH]c(C)c2C(=O)N2CCCCC2)c1,-16.2% (inactive)
3,CC(C)CCC(=O)Nc1cc(S(=O)(=O)N2CCOCC2)ccc1N1CCCC1,10.5% (inactive)
4,O=C(COC(=O)Cc1ccc(Cl)cc1Cl)NCc1ccco1,-17.6% (inactive)
5,CN(CCc1cnn(C)c1)Cc1cn(C)nc1-c1ccccc1F,-8.15% (inactive)
6,O=S(=O)(NCC1CCCO1)c1ccc2ccccc2c1 (stereo unspecified),-2.51% (inactive)
7,O=C(CCN1CCCCC1)N=Nc1c(O)[nH]c2ccccc12,6.66% (inactive)
8,COc1ccc(CCn2c(NCCCN3CCOCC3)nc3c2c(=O)[nH]c(=O)n3C)cc1,5.12% (inactive)
9,CCOC(=O)N1CCC(NC(=O)c2ccc3nc(N4CCOCC4)sc3c2)CC1,-2.75% (inactive)
10,Cc1ccc(S(=O)(=O)N2CCCCC2)cc1C(=O)N1CCN(CCO)CC1,-1.65% (inactive)
11,Cc1ccc(Cc2c(-c3ccc(C)cc3)nc3c4ccccc4ccn23)cc1,31.4% (inactive)
12,COc1ccc(N2CCN(S(=O)(=O)c3cc(Br)cnc3N)CC2)cc1,-12.2% (inactive)
13,COc1ccc(OC)c(NC(=O)c2cccc(S(=O)(=O)N3CCN(C(C)=O)CC3)c2)c1,-11.9% (inactive)
14,COc1cc(C2CC(=O)N3CN(Cc4ccccc4)CSC3=C2C#N)ccc1OCc1ccccc1 (stereo unspecified),61.5% (active)
15,CCOc1ccc(NS(=O)(=O)c2ccc(Cl)c(C(=O)N(C)Cc3cccnc3)c2)cc1,-26.1% (inactive)
16,CN(C)C(=O)N=NC(=O)N(C)C,62.4% (active)
17,NC(=O)c1cc(-c2cccnc2)nc2ccc(Br)cc12,14.2% (inactive)
18,O=c1[nH]nc(Cc2ccccn2)c2ccccc12,1.12% (inactive)
19,O=C1/C(=C\Nc2ccccc2)CCN1c1ncccn1,10.9% (inactive)
20,COc1ccc(-c2nn(-c3ccccc3)cc2/C=N/Nc2ccccn2)cc1OC,70.3% (active)
21,COc1cccc(NC(=O)Nc2ccc(F)cc2)c1,30.6% (inactive)
22,Cc1ccnc(-n2sc3ccccc3c2=O)n1,97% (active)
23,O=C(c1ccc(S(=O)(=O)N2CCCC2)cc1)N1CCN(c2ccccc2F)CC1,7.54% (inactive)
24,CCc1c(C)sc(NC(=O)c2cccs2)c1C(N)=O,71% (active)
25,C[C@@H]1CN([C@@H](C)CO)S(=O)(=O)c2ccc(-c3ccc(C(=O)N(C)C)cc3)cc2O[C@@H]1CN(C)Cc1ccccc1C(=O)O,1.43% (inactive)
26,COc1ccccc1-n1c(SCC(=O)Nc2ccc(Cl)cc2)nc(O)c(Cc2ccccc2)c1=O,-30.4% (inactive)
